Test results taken from PubChem BioAssay (NCATS).
Records with an inconclusive call do not appear. A number with no mark means an inactive call. Calls follow the shape of the dose curve; as a rule, active = well fitted inhibition curve with a large enough effect; inconclusive = small, poorly fitted or top-dose-only effect; inactive = flat fitted curve, though single readings scatter.

Target: Calcium and integrin-binding protein 1 (Homo sapiens) (UniProt Q99828)
Assay: Primary qHTS for Identification of Calcium Integrin Binding Protein 1 (CIB1) Competitor (AID 1508620); also: top concentration of the series differs between compounds
Details: CIB1-GST / FITC-alphaIIb peptide fluorescence polarization; series mostly up to 114 µM; activity change, negative = inhibition: at the top concentration
In short: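 Fluorescence polarization competition: GST-tagged CIB1 (1 uM final) preincubated with compound 15 min at room temperature, then FITC-labelled alphaIIb peptide (100 nM final) added. After 15 min at room temperature, polarization read at Ex 480/Em 540.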
% is scaled to controls: 0 for no effect and ±100 for the full control effect.

Sequence of Calcium and integrin-binding protein 1 (Homo sapiens) (Q99828 whole entry, looked up): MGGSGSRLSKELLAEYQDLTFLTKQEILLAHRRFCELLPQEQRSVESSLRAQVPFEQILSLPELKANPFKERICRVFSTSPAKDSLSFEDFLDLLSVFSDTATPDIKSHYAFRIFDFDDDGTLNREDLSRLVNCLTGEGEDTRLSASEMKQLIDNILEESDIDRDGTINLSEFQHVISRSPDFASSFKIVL

SMILES | activity change, negative = inhibition
CC(C)c1cccc2c(-c3ccccc3)cc(-c3ccc(-c4ccc(C(=O)O)cc4)[nH]3)nc12 | 3.96%
CC1(C)CCC2(C(=O)OC3OC(CO)C(O)C(O)C3O)CCC3(C)C(=CCC4C5(C)CCC(O)C(C)(C(=O)O)C5CCC43C)C2C1O (stereo not given) | -2.85% [at 30.2 µM]
COC(=O)C12CCC(C)C(C)C1C1=CCC3C4(C)CCC(OC(C)=O)C(C)(C)C4CCC3(C)C1(C)CC2 (stereo not given) | 2% [at 57.7 µM]
C=CC(=O)Nc1cc(Nc2ncc(Cl)c(-c3c[nH]c4ccccc34)n2)c(OC)cc1N(C)CCN(C)C | -9.22%
O=S(=O)(Nc1ccccn1)c1ccc(N=Cc2c(O)[nH]c3ccc4ncsc4c23)cc1 | -7.41% [at 30.2 µM]
COC(=O)N1CCC(n2ncc3c(N4CCOCC4)nc(-c4ccc(NC(=O)Nc5ccc(CO)cc5)cc4)nc32)CC1 | 0.925%
C/C1=C\[C@H]2OC(=O)[C@@H](C)[C@@H]2CC/C(C(=O)O)=C/CC1 | -3.52%
C[C@H](NC(c1cccc2[nH]c(=O)c(=O)[nH]c12)P(=O)(O)O)c1ccc(Br)cc1 (stereo not given in full) | 2.41%
O=C(O)c1cn(C2CC2)c2cc(N3C[C@@H]4C[C@H]3CN4)c(F)cc2c1=O | -8.8%
COC(=O)C12C(=O)C(C)=C(O)C1(C)C(C)=CC1C3(CO)CCC(O)C(C)(C)C3CCC12C (stereo not given) | -4.24% [at 57.7 µM]
CC(C)(O)/C=C/C1=CC(=O)[C@@](C)(O)C[C@H]1O | 3.57%
C=C(CO)C12OC1C1(C)C(=CC2=O)C(O)C(O)CC1C (stereo not given) | -7.25%
Cc1cccc(-c2[nH]c(Cc3cccc(C(N)=O)c3)nc2-c2ccc3nccnc3c2)n1 | -4.62%
COc1cc2nc(N3CCCC3)nc(NCCCCCN3CCCC3)c2cc1OC | 14.9%
CC(C)[N+]1(C)C2CCC1CC(OC(=O)C(CO)c1ccccc1)C2 (stereo not given) | 3.86%
C[C@@H]1O[C@@H](O[C@H]2[C@H](OC(=O)[C@]34CCC(C)(C)C[C@H]3C3=CCC5[C@@]6(C)C[C@H](O)[C@H](O[C@@H]7O[C@H](CO)[C@@H](O[C@H]8OC[C@](O)(CO)[C@H]8O)[C@H](O)[C@H]7O)[C@@](C)(CO)C6[C@H](O)C[C@@]5(C)[C@]3(C)C[C@H]4O)OC[C@H](O)[C@@H]2O)[C@H](O)[C@H](O)[C@H]1O[C@@H]1OC[C@@H](O)[C@H](O[C@@H]2OC[C@](O)(CO)[C@H]2O)[C@H]1O (stereo not given in full) | -2.92% [at 12.4 µM]
C=C1CC[C@H]2[C@@](C)(CCC(O)[C@@]2(C)CO)[C@@H]1CCC1=CCOC1=O (stereo not given in full) | -4.52% [at 57.7 µM]
COC(=O)C1=CO[C@@H](O[C@@H]2O[C@H](CO)[C@@H](O)[C@H](O)[C@H]2O)C2C1C(=O)C[C@H]2C (stereo not given in full) | 2.21% [at 57.7 µM]
N#Cc1ccc(-c2cnc3[nH]cc(NC(=O)c4cccnc4)c3c2)cc1 | -8.36%
CC[C@H](CO)Nc1nc(NCc2ccc(-c3ccccn3)cc2)c2ncn(C(C)C)c2n1 | 4.8%
O=C(OC[C@@]1(O)CO[C@@H](O[C@H]2[C@H](Oc3ccc(O)cc3)O[C@H](CO)[C@@H](O)[C@@H]2O)[C@@H]1O)c1ccc(O)cc1 | 0.909% [at 57.7 µM]
COc1cc2ncnc(N3CCC(Oc4cnc5ccccc5n4)C3)c2cc1OC (stereo not given) | -3.07%
CCc1ccc(Cc2ccc3c(c2)[C@]2(OC3)O[C@H](CO)[C@@H](O)[C@H](O)[C@H]2O)cc1 | 1.38%
COc1ccc([C@@]2(O)c3c(ccc4c3OC(C)(CCC=C(C)C)C=C4)NC(=O)[C@@H]2OC)cc1 (stereo not given in full) | -1.13% [at 57.7 µM]
COC(=O)[C@@]1(c2ccc(C)cc2)C[C@H]1CN1CCC(O)(c2ccccc2)CC1 | 0.336%
C[C@]12C[C@@H](O)[C@@H]3C[C@@]1(O[C@@H]1O[C@H](CO)[C@@H](O)[C@H](O)[C@H]1O)[C@]3(COC(=O)c1ccccc1)C(=O)O2 | 2.45% [at 57.7 µM]
C=C(C(=O)O)C1CC2=C(C)CCCC2(C)C[C@@H]1O (stereo not given in full) | 3.22%
C[C@@H]1O[C@@H](O[C@@H]2CO[C@@H](O[C@H]3CC[C@@]4(C)C(CC[C@]5(C)C4CC=C4[C@@H]6CC(C)(C)CC[C@]6(C(=O)O[C@@H]6O[C@H](CO)[C@@H](O)[C@H](O)[C@H]6O)CC[C@]45C)[C@]3(C)CO)[C@H](O)[C@H]2O[C@@H]2O[C@H](CO)[C@@H](O)[C@H](O)[C@H]2O)[C@H](O)[C@H](O)[C@H]1O (stereo not given in full) | -4.42% [at 30.2 µM]
CCN(Cc1cccnc1)C(=O)CN(c1ccc(OC)nc1)S(=O)(=O)c1ccccc1C | 1.71%
COC(=O)C1=CO[C@@H](O[C@@H]2O[C@H](CO)[C@@H](O)[C@H](O)[C@H]2O)[C@@H]2C(COC(C)=O)=C[C@H](O)[C@H]12 | 0.879% [at 57.7 µM]
